98 compounds from PubChem BioAssay AID1220 (Sanford-Burnham Center for Chemical Genomics, 2008) can be followed below.

Molecules are shown by their SMILES. In all, about 190,000 compounds went through this assay and about 1,300 (0.68%) were called active. Cut-off read from the data, not from the text of the source: active = inhibition above about 50%; inactive = the rest. The full list was thinned out, with actives kept by preference.

Sequence of Mannose-6-phosphate isomerase (Homo sapiens) (P34949 whole entry, looked up): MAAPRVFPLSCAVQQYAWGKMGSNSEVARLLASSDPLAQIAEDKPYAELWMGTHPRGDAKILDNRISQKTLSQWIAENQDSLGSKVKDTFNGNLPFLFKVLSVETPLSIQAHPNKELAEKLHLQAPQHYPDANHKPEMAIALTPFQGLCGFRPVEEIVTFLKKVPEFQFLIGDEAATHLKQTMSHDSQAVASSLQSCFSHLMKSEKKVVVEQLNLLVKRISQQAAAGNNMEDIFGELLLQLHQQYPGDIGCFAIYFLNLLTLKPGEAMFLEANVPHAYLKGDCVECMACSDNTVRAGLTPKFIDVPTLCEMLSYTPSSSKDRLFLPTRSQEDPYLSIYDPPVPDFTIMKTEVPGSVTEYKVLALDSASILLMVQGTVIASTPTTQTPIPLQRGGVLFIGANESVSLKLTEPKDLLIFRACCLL

The test addresses Mannose-6-phosphate isomerase (Homo sapiens) (UniProt P34949). Description: human PMI inhibitors, high substrate, primary screen, biochemical, fluorescence intensity, high mannose 6-phosphate (AID 1220). The settings on record: recombinant PMI enzyme, coupled fluorescence intensity; at 20 µM; active compounds read high.
As to `CCCC(=O)NC(c1ccccc1Cl)c1c(O)ccc2ccccc12` (stereo not drawn), the inhibition is 13.4% (inactive).

As for `COc1cc(Br)c(S(=O)(=O)Nc2c(C)n(C)n(-c3ccccc3)c2=O)cc1OC`, the inhibition is -1.6% (inactive).

Take `CCOC(=O)n1c(=O)n(Cc2ccc(Cl)c(Cl)c2)c2ccccc21`: the inhibition is 12.4% (inactive).

Take `CC(=O)c1ccc(NC(=S)N2CCN(c3cccc(Cl)c3)CC2)cc1`: the inhibition is -8.9% (inactive).

As to `CCOC(=O)Cc1csc(NC(=O)c2csc3c2CCCC3)n1`, the inhibition was 2% (inactive).

As to `COCCNC(=O)/C(C#N)=C/c1ccc(-c2ccc(OC)cc2[N+](=O)[O-])o1`, the inhibition was 42.2% (inactive).

Take `CCN(CC)c1cc(C)c2cc(NC(=O)c3ccc(Br)o3)ccc2n1`: the inhibition is 70.4% (active).

As for `CC(=O)N1c2ccccc2C2(O)N=C(C)SC12` (stereo not drawn), the inhibition was 52.8% (active).

Take `CCN(CC)c1ccc(/C=N/N(c2ccccc2)c2ccccc2)c(O)c1`: the inhibition was 30% (inactive).

Turning to `Cc1ccc(O)c(N=CC2=C(O)c3ccccc3C2=O)c1`, the inhibition is 15.3% (inactive).

Turning to `CN=c1scc(-c2ccccc2F)n1/N=C/c1ccc[nH]1`, the inhibition is -2.3% (inactive).

Take `O=C(Nc1ccccc1)C1=C[C@H](c2ccc(Br)cc2)C[C@H](OCc2ccc(CO)cc2)O1`: the inhibition is 13.9% (inactive).

Regarding `Cc1cccc(C)c1NS(=O)(=O)c1ccc2c(c1)C(=O)c1ccccc1C2=O`, the inhibition is 21% (inactive).

With `COc1ccccc1NC(=O)C/C(N)=N/O`, the inhibition is -9.6% (inactive).

In the case of `CC[n+]1c(/C=C/N(C)c2ccccc2)oc2ccc(F)cc21`, the inhibition is 26.2% (inactive).

For the compound `COc1ccc(NCc2ccc(OC)c(OC)c2)cc1`, the inhibition was 60.3% (active).

Consider `CN(C)c1ccc(NC(=O)c2cn(-c3ccccc3)nc2-c2cccs2)cc1`, for which the inhibition was 13.7% (inactive).

With `CN1C(=O)/C(=C/C=C2\SCCN2C)SC1=S`, the inhibition is 29.3% (inactive).

`N/C(=N\OC(=O)c1cc(Cl)ccc1Cl)c1ccccn1`: the inhibition was -10.6% (inactive).

`CCCCN1C(=O)/C(=C/C=C2\Oc3ccccc3N2CC)SC1=S`: the inhibition is 19.9% (inactive).

Turning to `Cc1nnc(Sc2cc(NCCCO)c([N+](=O)[O-])c3nonc23)s1`, the inhibition is 39.9% (inactive).

`O=C(Cn1ccccc1=O)c1ccc(Cl)cc1`: the inhibition is -5.5% (inactive).

On to `CCOC(=O)CCCNC(=O)COC(=O)c1cccc(C)c1O`, for which the inhibition was -3.7% (inactive).

`CC1CCN(C(C(=O)NC2CCCCC2)c2cc3c(cc2[N+](=O)[O-])OCO3)CC1` (stereo not drawn): the inhibition was 61.1% (active).

As for `COc1cc(Cl)c(C)cc1NC(=O)CSc1nnc(CCC(=O)O)c(=O)[nH]1`, the inhibition was 6.6% (inactive).

Consider `Cc1ccc(N=Cc2ccc(N(C)C)cc2)cc1`, for which the inhibition was 9.3% (inactive).

On to `O=c1c2ccccc2sn1-c1ccc(S(=O)(=O)N2CCCC2)cc1`, for which the inhibition was 5% (inactive).

As for `O=[N+]([O-])c1ccccc1-c1ccc(C(=S)N2CCCC2)o1`, the inhibition is 18.9% (inactive).

`Cc1cc(C)nc(SCc2ccc(C(=O)N/N=C/c3ccccc3C(=O)O)cc2)n1`: the inhibition is -6.2% (inactive).

Take `Nc1ccc2nn(-c3cccc4ccccc34)nc2c1`: the inhibition is 62.8% (active).

Turning to `O=C1/C(=C\c2ccco2)SC(=S)N1c1ccc(O)cc1`, the inhibition was 39.1% (inactive).

Regarding `O=C(O)[C@H]1CCCC[C@H]1C(=O)Nc1cc([N+](=O)[O-])ccc1F`, the inhibition was -7.1% (inactive).

In the case of `Cc1ccc(C2=NC(=O)/C(=C/c3cc(O)c(O)c(Br)c3)S2)cc1`, the inhibition is 53.2% (active).

Turning to `O=[N+]([O-])c1c(NCCCO)cc(N2CCN(Cc3ccc4c(c3)OCO4)CC2)c2nonc12`, the inhibition was 45.2% (inactive).

For the compound `CCC(C(=O)OCC(=O)Nc1cc(C)ccc1OC)c1ccccc1` (stereo not drawn), the inhibition is 0.3% (inactive).

Consider `Cc1ccc(S(=O)(=O)/N=C2/C=C(Sc3ncn[nH]3)C(=O)c3ccccc32)cc1`, for which the inhibition was 88.3% (active).

As to `CC(=O)c1cc(N2CCOCC2)ccc1[N+](=O)[O-]`, the inhibition is 2.8% (inactive).

In the case of `OC1(c2cccs2)CN(c2ccccc2)C2=[N+]1CCCC2` (stereo not drawn), the inhibition was -12% (inactive).

On to `CSc1nsc(/C=C/Nc2ccc(F)cc2F)c1C#N`, for which the inhibition is 21.4% (inactive).

As for `O=C(/C=C/c1ccc2c(c1)OCO2)NCCSCc1ccc(Cl)cc1Cl`, the inhibition was 12.8% (inactive).

In the case of `COc1ccc(C(CC(=O)c2ccccc2)CC(=O)c2ccccc2)cc1OC`, the inhibition is 4% (inactive).

For the compound `COCc1c(C(=O)N/N=C(/C)c2ccccc2)nnn1-c1nonc1N`, the inhibition was 6.3% (inactive).

As for `CCc1nn(C(C)C(=O)Nc2cccc(C)c2C)c(=O)c2cc3occc3n12` (stereo not drawn), the inhibition was 6.9% (inactive).

On to `CN(C)S(=O)(=O)c1cccc(-c2cn3ccccc3n2)c1`, for which the inhibition was -10.7% (inactive).

As for `Cc1ccc(C2C(C#N)=C(N)Oc3c2c(=O)n(C)c(=O)n3C)cc1` (stereo not drawn), the inhibition is -24.8% (inactive).

As to `Cc1ccc([C@H]2C(C#N)=C(N)Oc3cc(C)oc(=O)c32)o1`, the inhibition is -11.4% (inactive).

For the compound `COc1cc(NS(=O)(=O)c2ccc(C)cc2)c2ncccc2c1`, the inhibition is 32.6% (inactive).

Regarding `COC(=O)c1cc(OC)c(OC)cc1NC(=S)Nc1cccc(C(C)=O)c1`, the inhibition is -8% (inactive).

Take `CCOC(=O)c1ccc(Cn2cnc3ccccc3c2=O)cc1`: the inhibition is 11.7% (inactive).

For `O=C(CSc1nnc(C2CC2)n1Cc1ccccc1)N1CCN(S(=O)(=O)c2ccccc2)CC1`, the inhibition was -3.7% (inactive).

`CCN(CC)c1ccc(/C=N/N2CCOCC2)c(O)c1`: the inhibition is 53.7% (active).

For `Cc1cc(C)c(S(=O)(=O)/N=C2/C=C(SCC(=O)O)C(=O)c3ccccc32)cc1C`, the inhibition was -32.3% (inactive).

Consider `CN(C)N1C(N)=C(C#N)C(c2cccnc2)C2=C1CC(C)(C)CC2=O` (stereo not drawn), for which the inhibition was 8.6% (inactive).

In the case of `CCN1CCN(c2cc(C)c3cc(NC(=S)N4CCN(c5ccccc5)CC4)ccc3n2)CC1`, the inhibition is 28.1% (inactive).

As for `CN1C(=O)N(C)c2ccc(C=O)c3cccc1c23`, the inhibition is 63.6% (active).

Regarding `O=C1N/C(=C/c2ccc(N3CCOCC3)o2)C(=O)N1c1cccc(Cl)c1`, the inhibition is 15.3% (inactive).

Consider `CC(C)(C)NS(=O)(=O)c1ccc(OCC(=O)NCCC2=CCCCC2)cc1`, for which the inhibition is 1.2% (inactive).

Turning to `CC(=O)C(=Nc1ccccc1Cl)NNc1ccc(Cl)cc1`, the inhibition was -52.8% (inactive).

For the compound `CCOc1ccc(CN2CCN(S(=O)(=O)c3ccc(NC(C)=O)cc3)CC2)cc1OC`, the inhibition is -3.6% (inactive).

Turning to `O=C1OC(Nc2cc(Br)cc3cccnc23)c2ccccc21` (stereo not drawn), the inhibition is 50.7% (active).

Turning to `Cc1noc(C)c1S(=O)(=O)N1CCC(C(=O)NCCCN2CC(C)CC(C)C2)CC1` (stereo not drawn), the inhibition was 54.6% (active).

For the compound `O=S(=O)(O/N=C1\CCCc2ccccc21)c1ccccc1`, the inhibition is -10.1% (inactive).

In the case of `COC(=O)c1c(-c2ccc(C)cc2)csc1NC(=O)C1CC=CCC1C(=O)O` (stereo not drawn), the inhibition is 2.6% (inactive).

In the case of `O=C(O)/C(=C\c1ccc(Cl)c([N+](=O)[O-])c1)c1ccc(S(=O)(=O)N2CCCCC2)s1`, the inhibition was 57% (active).

For `Cc1cc(C(=O)Nc2sc3c(c2C#N)CCC(C)C3)cs1` (stereo not drawn), the inhibition was -2.5% (inactive).

Regarding `COc1cnc(-c2ccccn2)nc1Oc1ccccc1`, the inhibition was 12.7% (inactive).

Turning to `CCN1C(=O)/C(=C2/C=CC=CN2C)SC1=S`, the inhibition was 9.3% (inactive).

Turning to `CN(Cc1nccn1C)C(=O)CC1C(=O)NCCN1CC(c1ccccc1)c1ccccc1` (stereo not drawn), the inhibition is 25.1% (inactive).

As for `COc1cc(C2C(C#N)=C(C)NC3=C2C(=O)CC(C)(C)C3)cc(OC)c1O` (stereo not drawn), the inhibition is 66.5% (active).

Take `COc1cccc(CNC(=S)Nc2cc(C)cc(C)c2)c1`: the inhibition is 4.2% (inactive).

Consider `CCN1C(=O)/C(=C/C=C2/Sc3ccc4ccccc4c3N2CCO)SC1=S`, for which the inhibition was -5.4% (inactive).

In the case of `CCn1cc(C(=O)N2CCn3c(nc4ccccc43)C2)c(=O)c2ccc(C)nc21`, the inhibition was -2% (inactive).

As for `COc1ccc(C(=O)CSc2nnc(CNC(=O)c3ccc(OC)cc3)n2C)cc1`, the inhibition is -5.4% (inactive).

Take `COc1cc(N2CCCC2)ccc1[N+](=O)[O-]`: the inhibition is 19.4% (inactive).

In the case of `COc1ccc(C(=S)Nc2ccc(C)cc2)cc1`, the inhibition is 3.8% (inactive).

For the compound `Cc1[nH][nH]c(=O)c1C(c1ccc(-c2ccc(Cl)c(Cl)c2)o1)c1c(C)[nH][nH]c1=O`, the inhibition is -45.1% (inactive).

Turning to `COc1cccc(CN2CCNC(=O)C2CC(=O)NCCn2ccc3ccccc32)c1OC` (stereo not drawn), the inhibition is 51.1% (active).

Regarding `O=[N+]([O-])c1ccc(Cl)c(C2Nc3cccc4cccc(c34)N2)c1`, the inhibition was 60.2% (active).

As to `COc1ccc(-c2csc(/C(C#N)=C\c3ccc(OC)c([N+](=O)[O-])c3)n2)cc1`, the inhibition was 3.4% (inactive).

For the compound `O=C(NCc1ccccc1)C1=C[C@H](c2ccc(Br)cc2)C[C@H](OCc2ccc(CO)cc2)O1`, the inhibition is 37.7% (inactive).

With `Cc1ccc(CN2CCCC(CO)(Cc3ccccc3C)C2)s1` (stereo not drawn), the inhibition was 13% (inactive).

In the case of `CC(C)Nc1nc(NC(C)C)nc(C(=O)OCCO)n1`, the inhibition is -5.1% (inactive).

On to `CCN(CC)Cc1cc(C(C)=O)ccc1O`, for which the inhibition was -8.6% (inactive).

As to `CC(=O)N1CC(c2ccccc2)C(c2ccc(Cl)cc2)=N1` (stereo not drawn), the inhibition is 11.8% (inactive).

As to `O=C(CC1Nc2ccccc2NC1=O)NCCCN1CCCCCC1` (stereo not drawn), the inhibition was 0.7% (inactive).

For `Cc1ccc(NCC(=O)N=Nc2c(O)n(C)c3ccccc23)cc1`, the inhibition is -2.1% (inactive).

Turning to `CCOc1cc(C2CC(=O)N3CN(C4CCCCC4)CSC3=C2C#N)ccc1O` (stereo not drawn), the inhibition was 49% (inactive).

On to `COc1ccc(C(C(=O)Nc2ccc3c(c2)OCO3)N(C)C(=O)Cc2c[nH]c3ccccc23)cc1` (stereo not drawn), for which the inhibition was 18.8% (inactive).

For the compound `O=c1c2[nH]c3ccccc3c2ncn1Cc1ccccn1`, the inhibition was 1.8% (inactive).

With `Cc1ccccc1N=Cc1cc2c(cc1O)OC(N)=C(C#N)C2c1ccccc1` (stereo not drawn), the inhibition is 55% (active).

In the case of `O=C(O)C1C2CCC(O2)C1C(=O)Nc1ccc(F)cc1` (stereo not drawn), the inhibition is -3.9% (inactive).

Consider `COc1cccc(NC(=O)N2CCCC2C(=O)Nc2ccc3c(c2)OCCO3)c1` (stereo not drawn), for which the inhibition was 7% (inactive).

Consider `CC(=O)N1C(=O)/C(=C2\SC(=S)N(NC(=O)c3ccc(O)cc3)C2=O)c2ccccc21`, for which the inhibition was 56.1% (active).

As for `Cc1ccc2cccc(OCC(=O)N3CC(C)CC(C)C3)c2n1` (stereo not drawn), the inhibition was 26.7% (inactive).

With `CCc1nnc(NC(=O)CSc2nnc3c(C)cc4c(C)ccc(C)c4n23)s1`, the inhibition was 2.3% (inactive).

For the compound `Cn1ccc2c([N+](=O)[O-])cccc2c1=O`, the inhibition is 23.6% (inactive).

As to `COc1cc(N2CCCC2)c(OC)cc1/C=C(/C#N)c1ccc(F)cc1`, the inhibition was 54.8% (active).

Take `CN(C)C=Nc1ccc2nn(-c3ccccc3)nc2c1`: the inhibition was 60.2% (active).

What is called inhibition is the relative decrease from the control value, in per cent.
